Assay outcomes deposited in PubChem by Johns Hopkins Ion Channel Center.
Only some compounds are listed: those with a hit (about 2.4% of all), similar ones and a draw of the others.
CHT allo act: allosterically activates the human high affinity choline transporter | hit rate 0.49% among 310,000 | AID 488977 | Q9GZV3 | B-score at 10 µM | CHT-expressing cells, membrane potential dye, choline EC20; active compounds read high; LV-AA mutant CHT in HEK293 cells;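 active means initial fluorescence not abnormally high and integrated response B-score, plate-corrected, over 3 SD above library mean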
Target sequence (Q9GZV3 whole entry, looked up): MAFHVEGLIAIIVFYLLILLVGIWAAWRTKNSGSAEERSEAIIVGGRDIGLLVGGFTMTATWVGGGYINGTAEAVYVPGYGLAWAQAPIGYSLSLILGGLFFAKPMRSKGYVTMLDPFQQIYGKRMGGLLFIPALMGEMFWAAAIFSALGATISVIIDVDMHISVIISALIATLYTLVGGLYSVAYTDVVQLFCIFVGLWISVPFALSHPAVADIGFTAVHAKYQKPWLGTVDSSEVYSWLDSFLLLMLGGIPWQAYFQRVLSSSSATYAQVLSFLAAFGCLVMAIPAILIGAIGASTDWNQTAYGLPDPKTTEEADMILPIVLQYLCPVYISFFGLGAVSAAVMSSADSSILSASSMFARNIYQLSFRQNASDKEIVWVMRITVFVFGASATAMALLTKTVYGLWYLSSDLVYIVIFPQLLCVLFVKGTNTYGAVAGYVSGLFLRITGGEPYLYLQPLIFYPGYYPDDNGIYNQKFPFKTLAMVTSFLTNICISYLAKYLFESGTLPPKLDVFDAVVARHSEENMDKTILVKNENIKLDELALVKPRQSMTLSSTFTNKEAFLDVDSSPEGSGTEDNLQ
ANO1 activ: activates or potentiates the mouse TMEM16A chloride channel | B-score at 10 µM | Q8BHY3 | hit rate 0.3% among 340,000 | HEK293 TMEM16A/YFP-H148Q/I152L, iodide quench fluorescence; active compounds read low | AID 623877;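 active means fluorescence-ratio B-score plate-corrected deviation score at least 3 library SD below zero, with starting fluorescence score within 5 deviations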;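 further: channel opened by trigger with iodide after compound preincubation; score built on the fluorescence ratio of max minus min over baseline; more negative score means more quench and so TMEM16A activation or potentiation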
CHT inh: inhibitors of human choline transporter CHT; hit rate 0.86% among 310,000; CHT-expressing cells, membrane potential dye, choline response; active compounds read low; AID 488975; Q9GZV3; B-score at 10 µM;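 active means B-score over 3 SD under the library average, and starting fluorescence ratio not unusually high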;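 further: choline stimulus applied at its EC90 after an EC20 pre-addition; B-score computed on integrated fluorescence ratio after choline addition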
ANO1 block: inhibitors of mouse TMEM16A calcium-activated chloride channel; Q8BHY3; HEK293 TMEM16A/YFP iodide influx fluorescence, ionomycin; normalized B-score (activity score, 25-100; higher = stronger inhibition) at 10 µM; hit rate 1.2% among 310,000;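 active means ratio plate-corrected score three or more library SD toward inhibition, starting fluorescence score within five deviations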;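 further: score derived from kinetic fluorescence span divided by baseline fluorescence per well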
CHT act confirm: confirmation of human choline transporter (CHT) activators | activation, % at 10 µM | AID 504833 | CHT-expressing cells, membrane potential dye fluorescence (FDSS); % of choline EC20–EC90 response window; HEK293 expressing CHT LV-AA mutant; choline added at its EC20 | shares compounds with CHT allo act | hit rate 91% among 2,500;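 active means primary screen active, with duplicate mean activation above negative control mean plus 3 SD, cut at about 11% in these data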
HEK293 MP dye: counter-screen for CHT activators: effect in parental HEK293 cells; shares compounds with CHT allo act; membrane potential dye fluorescence (FDSS); measured after EC20 choline addition; ratio readout change at 10 µM, hits read low; hit rate 62% among 2,500; AID 623908;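 active means duplicate-averaged ratio beyond 3 SD from buffer wells, up or down, though filed actives are nearly all decreases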
Starred values were filed as active, the others as inactive; i = inactive; . = not tested or not shown.

SMILES | CHT allo act | ANO1 activ | CHT inh | ANO1 block | CHT act confirm | HEK293 MP dye
Cc1cc(C)c(S(=O)(=O)Nc2nccs2)c(C)c1 | i | i | i | i | . | .
Cc1cccc(-n2nc3c(c2NC(=O)C(C)C)CSC3)c1 | i | i | i | i | . | .
N#Cc1c(N)oc(-c2ccccc2)c1-c1ccccc1 | i | i | i | i | . | .
Cc1cc(C(=O)COC(=O)c2ccc[nH]c2=O)c(C)n1-c1ccccc1F | i | i | i | i | . | .
Cc1cc(=O)n2[nH]c(-c3ccc(F)cc3)cc2n1 | i | i | i | i | 42* | -31*
CC(C)CN1CCN(Cc2cc(F)ccc2-n2cccn2)CC1CCO (stereo unspecified) | i | i | i | i | 9 | i
N#Cc1ccc(C(=O)CN2CCN(c3ccccc3)CC2)cc1 | i | i | i | i | . | .
O=C(NC1CCSc2ccccc21)c1cc([N+](=O)[O-])ccc1N1CCOCC1 (stereo unspecified) | 6.4* | i | i | i | 6 | i
C#CCOCCOCCOCCNc1nc(N2CCN(C(=O)CCCCCCCCCCNC(=O)Cn3cc(C[C@@H](C)O)nn3)CC2)nc(N2CCN(C(=O)CCCCCCCCCCNC(=O)[C@H](CCCCN)n3cc(CCCC(=O)O)nn3)CC2)n1 | i | i | i | i | . | .
CN(CCO)C(=O)C(c1ccccc1)c1ccccc1 | i | i | i | i | . | .
Cn1c(Cc2ccccc2)[n+](C)c2ccccc21 | i | i | i | i | 49* | -41*
Cc1cc(C[n+]2cc(Cl)ccc2N)c2ncccc2c1 | 16* | i | i | i | 46* | -39*
O=C(N/N=C/c1ccc(O)cc1)c1cc[n+](Cc2ccccc2)cc1 | i | i | i | i | 37* | -29*
CCn1c(C(=O)NCCCc2ccccc2)cc2sccc21 | 6.6* | i | i | i | 25* | i
Cc1ccc(Cl)cc1N1CCN(Cc2cc(=O)n3ccsc3n2)CC1 | i | i | i | i | . | .
CC(C)CCn1c(NCCN(C)C)nc2c1c(=O)[nH]c(=O)n2C | i | i | i | i | 26* | -41*
COc1ccccc1C(c1nnnn1CCc1ccccc1)N1CCN(c2ccccc2)CC1 (stereo unspecified) | i | i | i | i | . | .
Cc1cc(=O)n2nc(-c3ccccc3)sc2c1C#N | 6.4* | i | i | i | 29* | -27*
C=CCn1c(COc2ccccc2F)nnc1SCCN1C(=O)c2ccccc2C1=O | i | i | i | i | . | .
COc1ccc(NC(=O)CCN2C(=O)C3CC=CCC3C2=O)cc1S(=O)(=O)N1CCCCC1 (stereo unspecified) | . | i | . | . | . | .
COc1ccc(/C=C/C(=O)NCCCc2ccccc2)cc1 | 6.6* | i | i | i | 38* | i
O=C(NC1CCN(S(=O)(=O)c2cccc(F)c2)CC1)c1ccc(F)cc1 | i | i | i | i | . | .
Cc1cc(C)c(S(=O)(=O)N2CCN(C(=O)CN3C(=O)NC4(CCCC4)C3=O)CC2)c(C)c1 | i | i | i | i | . | .
CCN(c1ccccc1)S(=O)(=O)c1ccc(C(=O)N(CCCN(C)C)c2nc3cc4c(cc3s2)OCO4)cc1 | i | i | i | i | 43* | -37*
C#CCOCCOCCOCCNc1nc(N2CCN(C(=O)CCCCCCCCCCNC(=O)[C@H](CCCCN)n3cc(CCO)nn3)CC2)nc(N2CCN(C(=O)CCCCCCCCCCNC(=O)[C@H](CCCCN)n3cc(CCCC(=O)O)nn3)CC2)n1 | i | i | i | i | . | .
SMILES | CHT allo act | ANO1 activ | CHT inh | ANO1 block | CHT act confirm | HEK293 MP dye
Cc1nc2sc3c(c2c(=N)n1N)CC(C)(C)OC3 | 8.4* | i | i | i | 63* | -47*
C=CCN1C(=O)/C(=c2\sc3nc(=O)c(Cc4ccc(OC)c(OC)c4)nn3c2=O)c2ccccc21 | i | i | i | i | . | .
Cc1ccc2nc3sc(C(=O)N4CCCc5ccccc54)c(N)c3cc2c1 | i | i | i | i | . | .
Cn1cccc1C(=O)NCC(c1ccco1)N1CCCCC1 (stereo unspecified) | i | i | i | i | . | .
COc1ccc(CNc2nc3ccccc3n2CCN2CCCCC2)cc1 | i | i | i | i | 26* | -21*
CN(C)CCNc1nc2c(c(=O)[nH]c(=O)n2C)n1CC(O)COc1ccc(Cl)cc1Cl (stereo unspecified) | 8.9* | i | i | i | 51* | -45*
O=C(c1ccc(S(=O)(=O)c2cccc(Cl)c2)c([N+](=O)[O-])c1)N1CCN(c2ccccn2)CC1 | 8.5* | i | i | i | 9 | i
Cc1nnc2sc(-c3cccc(NC(=O)c4cccnc4)c3)nn12 | 7.9* | i | i | i | 35* | -49*
Cc1sc2nc3ccc(N4CCCC4)nn3c(=O)c2c1C | i | i | i | i | 38* | -38*
Cc1cc(C[n+]2ncsc2N)c2ncccc2c1 | i | i | i | i | 73* | -23*
O=C1NC(=O)/C(=C/c2ccccc2Oc2ccc(Cl)cc2)S1 | i | i | i | i | . | .
C1CC1Cc1noc(CN2CCN(C3C4CC5CC(C4)CC3C5)CC2)n1 (stereo unspecified) | i | i | i | i | . | .
Cc1ccc(S(=O)(=O)Nc2ccc(C(=O)NCCCN3CCOCC3)cc2)cc1[N+](=O)[O-] | i | i | i | i | 16* | i
Cc1cc(NC(=O)c2ccc3c(c2)C(=O)N(C)C3=O)no1 | i | i | i | i | 44* | -42*
Cc1cccn2c(=O)c3cc(C(=O)NCc4ccco4)c(=N)n(CCc4ccccc4)c3nc12 | i | i | i | i | 22* | -31*
CCCCNC(=O)C1CC(=O)N(c2ccc(OC)cc2)C1c1ccc(OC)cc1 (stereo unspecified) | i | i | i | i | . | .
Cc1cc(=O)[nH]c(SCC(=O)Nc2ccc3c(c2)CCC3)c1C#N | . | i | . | . | . | .
CCN(CC(=O)NCc1cccs1)S(=O)(=O)c1cccc(Br)c1 | . | i | . | . | . | .
O=C1c2cc([N+](=O)[O-])ccc2-c2ncccc21 | 7* | i | i | i | 63* | -41*
COc1ccc(-c2nc3cccc(C)n3c2NCC2CCCO2)cc1O (stereo unspecified) | i | i | i | i | 54* | -57*
O=C(NS(=O)(=O)Nc1ccc(Br)cn1)c1c[nH]c2ccccc12 | i | i | i | i | . | .
CCCn1c(=N)c(C#N)cc2c(=O)n3cccc(C)c3nc21 | 8.3* | . | i | i | 49* | -38*
COCCNC(=O)CNC(c1ccccc1)c1ccccc1 | i | . | i | i | . | .
CCOC(=O)c1ccc2[nH]c3c(c2c1)CN(C)CC3 | 6.8* | i | i | i | 32* | -43*
CCCn1c(N)c(N(CCOC)C(=O)CSCC(=O)Nc2ccc(OC)cc2)c(=O)[nH]c1=O | i | i | i | i | . | .
SMILES | CHT allo act | ANO1 activ | CHT inh | ANO1 block | CHT act confirm | HEK293 MP dye
CCCn1c(SCc2nc(-c3cccs3)no2)nnc1-c1ccncc1 | i | i | i | i | . | .
O=c1cc(-c2ccncc2)oc2ccccc12 | i | i | i | i | 46* | -49*
CC(C)(C)C(=O)NCCCc1nc2ccccc2n1CCCOc1ccc(Cl)cc1 | 12* | i | i | i | 10 | i
O=C(Nc1ccc2ccccc2c1)C(c1ccccc1)C1CCCC1 (stereo unspecified) | i | i | i | i | 24* | i
CN(C)Cc1cc(C(C)(C)C)cc(C(C)(C)C)c1O | i | i | i | i | . | .
CC(C)(C)C(=O)OCc1nc(-c2ccc(C(F)(F)F)cc2)cs1 | i | i | i | i | . | .
